KCNH2 3.1 inh: blocks the human KCNH2 3.1 channel isoform; AID 720553; U2OS KCNH2 3.1, thallium flux FluxOr; hits give low values; 0.95% of 340,000 active; activity change, % (tested at about 1.8 µM);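 active means maximum activity change below -70%; inconclusive means maximum activity change from -70% to -50%; inactive means maximum activity change above -50%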;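 further: thallium influx rate constant from kinetic fluorescence after stimulation buffer; on the % scale 0 is the no-effect control and ±100 the full control effect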
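Steps: virus added to U2OS suspension (4 h, RT, dark); medium with 10% FBS added, cells plated, 37 C overnight; FluxOr/Red40 loading buffer 45 min RT; stimulation buffer, 2 min kinetic read; rate constant normalized.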
GLP-1R agonist: activates the human GLP-1 receptor; 0.007% of 380,000 active; HEK293 GLP-1R CRE-luciferase, luminescence, 4-6 h; cells express a hypersensitive GLP-1R form; AID 624172; P43220; Potency, µM (series often up to 45.6 µM), inactives show at the highest dose activation, actives largely listed as activators; further: potency means the concentration at half of the fitted maximal effect; % of control where 0% means no effect
GLP1R inv ag: acts as inverse agonist at human GLP-1 receptor. Potency, µM (top dose mostly 38.3 µM), without a hit: at the highest dose activity change, negative = inhibition, usual class: inhibitors. 1.6% of 410,000 active. HEK293 GLP-1R CRE-luciferase, luminescence, 24 h; GLP-1R form is constitutively active. P43220; further: potency means the concentration at half of the fitted maximal effect; on the % scale 0 is the no-effect control and ±100 the full control effect; nearly all actives have a fitted effect of over 55% in size
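Seeding at 200 cells/uL, 12 h culture, 24 hr compound treatment, then luciferase reagent and a luminescence read; cells are HEK293 stably expressing a constitutively active GLP-1R plus cAMP-responsive luciferase.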
HEK293 tox: cytotoxicity counter-screen for GLP-1 receptor inverse agonists; HEK293 cAMP-luciferase reporter cells, luminescence, 24 h; Potency, µM (top dose mostly 38.3 µM), without a hit: top-dose activity change, negative = inhibition, usual class: inhibitors; 0.13% of 410,000 active;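 further: loss of luciferase light is scored as toxicity; potency means the concentration at half of the fitted maximal effect; on the % scale 0 is the no-effect control and ±100 the full control effect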
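Cells in DMEM/10% Nu serum/1% pen-strep, 1536-well format. Pre-incubated 12 h, dosed with 23 nL compound, incubated a further 24 h. Luciferase detection, 12 min at room temp, luminescence.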
GLS inhibitor: blocks human kidney-isoform glutaminase activity; GLS enzymatic activity, qHTS titration; Potency, µM (series often up to 45.5 µM), without a hit: at the highest dose activity change, negative = inhibition, most hits filed as inhibitors; 0.21% of 410,000 active; AID 624170; further: potency means the concentration at half of the fitted maximal effect; on the % scale 0 is the no-effect control and ±100 the full control effect
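Compounds were pin-transferred onto hKGA, after which L-glutamine (1 mM solution) and a detection mix of glutamate oxidase, HRP and Amplex Red were added. Initial and 30 min RT fluorescence reads were collected.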
hERG WT inh: inhibitors of human wildtype KCNH2 potassium channel; U2OS, BacMam KCNH2, thallium flux FluxOr; hits give low values; activity change, % at 1.84 µM; 0.37% of 340,000 active; AID 720551;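 active means maximum activity change below -70%; inconclusive means maximum activity change between -70% and -50%; inactive means maximum activity change above -50%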; further: on the % scale 0 is the no-effect control and ±100 the full control effect
Target sequence (Q12809 whole entry, looked up): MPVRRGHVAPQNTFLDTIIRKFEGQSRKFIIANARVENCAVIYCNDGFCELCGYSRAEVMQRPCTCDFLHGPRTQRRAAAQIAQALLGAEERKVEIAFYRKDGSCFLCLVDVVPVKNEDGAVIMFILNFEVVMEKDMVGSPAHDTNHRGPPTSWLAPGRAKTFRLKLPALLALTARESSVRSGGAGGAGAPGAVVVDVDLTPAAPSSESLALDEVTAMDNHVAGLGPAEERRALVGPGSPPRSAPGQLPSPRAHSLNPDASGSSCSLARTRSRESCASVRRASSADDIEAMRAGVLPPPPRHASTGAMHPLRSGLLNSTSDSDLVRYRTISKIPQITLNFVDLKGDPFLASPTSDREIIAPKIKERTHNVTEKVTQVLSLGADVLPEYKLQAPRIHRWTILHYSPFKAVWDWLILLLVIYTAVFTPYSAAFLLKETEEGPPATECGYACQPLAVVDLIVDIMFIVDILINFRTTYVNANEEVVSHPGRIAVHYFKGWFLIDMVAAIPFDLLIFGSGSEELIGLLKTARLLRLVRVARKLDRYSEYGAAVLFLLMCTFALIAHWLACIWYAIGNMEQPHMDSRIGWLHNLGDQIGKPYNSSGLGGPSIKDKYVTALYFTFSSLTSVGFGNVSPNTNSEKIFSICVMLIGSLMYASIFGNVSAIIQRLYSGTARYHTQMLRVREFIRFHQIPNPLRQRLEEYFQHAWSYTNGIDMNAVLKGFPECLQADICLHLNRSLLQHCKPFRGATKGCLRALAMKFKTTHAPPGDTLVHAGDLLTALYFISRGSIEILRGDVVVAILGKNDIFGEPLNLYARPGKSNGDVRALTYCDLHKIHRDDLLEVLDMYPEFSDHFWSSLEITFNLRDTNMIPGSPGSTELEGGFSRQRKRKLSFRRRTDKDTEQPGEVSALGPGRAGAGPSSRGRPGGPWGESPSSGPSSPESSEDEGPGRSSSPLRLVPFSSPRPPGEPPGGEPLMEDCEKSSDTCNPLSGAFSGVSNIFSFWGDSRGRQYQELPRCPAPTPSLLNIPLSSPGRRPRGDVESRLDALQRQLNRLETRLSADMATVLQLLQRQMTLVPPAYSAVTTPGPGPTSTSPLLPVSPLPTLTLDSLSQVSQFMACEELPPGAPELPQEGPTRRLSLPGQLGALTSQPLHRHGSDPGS
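U2OS cells were transduced with wild-type KCNH2 virus (2.03 x 10^8 / mL) for 4 h at room temperature, then cultured overnight at 37 C. Thallium flux was read with FluxOr dye. Rate constants were normalized to DMSO controls.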
* = called active by the depositor; i = inactive; ? = inconclusive; . = no result shown. Sampled rows, rich in hits. Any-hit rate of the full collection: about 2.8%. Unless noted, the call rests on the fitted dose curve; in most records, active means well fitted curve in the direction sought with a large enough effect; inconclusive means small, poorly fitted or top-dose-only effect, or another doubt; inactive means no such curve, though single readings can be large; an effect the other way counts as inactive or inconclusive.

SMILES	KCNH2 3.1 inh	GLP-1R agonist	GLP1R inv ag	HEK293 tox	GLS inhibitor	hERG WT inh
CCCCn1c(N)c(N(CC)C(=O)CSCC(=O)Nc2ccc(OC)cc2)c(=O)[nH]c1=O	1	4%	9%	3%	7%	-2
Cc1ccc(NC(=S)NCCN(C2CCCCC2)C2CCCC2)cc1	-73*	5%	?	0%	18%	1
COc1cc(CN(CCN(C)C)Cc2ccccc2)ccc1OCc1ccccc1	-1	-1%	?	0%	-14%	40
CC(=O)c1ccc(NC(=O)Cn2cc(S(=O)(=O)Cc3cccc(Cl)c3)c3ccccc32)cc1	.	.	10µM*	?	-4%	.
O=C(NCc1ccccc1Cl)c1ccc(CS(=O)(=O)c2ccc(Br)cc2)o1	.	.	10µM*	5%	-2%	.
CC(C)CCn1cnc2c(oc3nc4c(cc32)CCCC4)c1=O	-12	-7%	8.9µM*	-8%	1%	-3
O=c1cc(-c2ccccc2)nc2n1Cc1ccccc1-2	-41	-1%	114%	1%	7%	8
CCOC(=O)C1=C(CNCCOc2ccc(OC)cc2)NC(=O)NC1c1ccc2c(c1)OCO2 (centres undefined)	0	17%	-21%	2%	10%	0
COc1cccc(N2CCN(c3ccc4nnc(CCC(=O)O)n4n3)CC2)c1	.	0%	5%	2%	28%	.
O=C(c1cc(-c2ccc(O)cc2)on1)N1CCCCCC1	-3	19%	-27%	2%	-7%	6
O=C(NC(Cc1ccccc1)C(=O)O)/C(=C/c1ccccc1)NC(=O)c1ccccc1 (centres undefined)	2	-2%	17%	0%	13%	7
Clc1ccc(-n2nnc(-c3nccs3)n2)cc1Cl	6	-4%	-9%	-10%	26%	-11
COc1ccc(CNC(=O)CCCNC(=O)c2ccc(Cl)cc2)cc1OC	-1	-3%	-12%	-17%	5%	1
CC(C(=O)Nc1ccccc1-c1ccccc1)N1CCN(S(=O)(=O)c2ccccc2)CC1 (centres undefined)	-23	-3%	-22%	-3%	18%	1
Cc1cc(S(=O)(=O)Nc2nc(CN3CCOCC3)nc3sc4c(c23)CCCC4)ccc1F	-9	-3%	?	-14%	10%	2
O=C(CCC1CCCC1)N1CCc2c([nH]c3ccccc23)C1c1ccc(Cl)cc1 (centres undefined)	.	.	3.2µM*	13%	-9%	.
Cc1ccc(-c2nc3c(c(SCC(=O)N4CCCCC4)n2)Cc2cc(C)ccc2O3)cc1	.	.	3%	0%	-12%	.
CCN(CC)CC(O)COc1ccccc1C(=O)CCc1ccccc1 (centres undefined)	-71*	-1%	?	-2%	0%	25
CC(C)c1nc2cc(Cl)ccc2n(Cc2ccccc2)c1=O	14	28%	7.9µM*	-3%	-8%	1
CCOc1cc(CNCc2ccncc2)cc(Br)c1OCc1ccccc1F	-3	7%	11µM*	-3%	-3%	17
COC(=O)CN1C(C(=O)c2ccccc2)=C(OC(=O)c2ccccc2)c2ccccc2S1(=O)=O	.	.	?	-26%	7%	.
O=C(Nc1ccccc1N1CCN(C(=O)c2ccc(Cl)cc2)CC1)c1cccc([N+](=O)[O-])c1	-102*	1%	-27%	-17%	3%	-123*
CC(C)CN1CCC(=O)N([C@H](CSc2ccc(Br)cc2)Cc2ccccc2)CC1	.	2%	0%	2%	0%	.
N/C(CC(=O)NC1CCCCC1)=N\OCC(=O)Nc1ccc(Cl)c(Cl)c1	23	10%	22µM*	6%	-3%	19
Cc1ccc(/C=N/NC(=O)CN2CCN(S(=O)(=O)c3ccc(Br)cc3)CC2)s1	-19	13%	-29%	-13%	13%	-2
SMILES	KCNH2 3.1 inh	GLP-1R agonist	GLP1R inv ag	HEK293 tox	GLS inhibitor	hERG WT inh
Cc1ccc(S(=O)(=O)CC(C)N2CCOCC2)c(S(=O)(=O)CC(C)N2CCOCC2)c1 (centres undefined)	8	-11%	-3%	5%	-13%	-224*
COc1ccc(-c2nnc(SCC(=O)Nc3cccc(C(F)(F)F)c3)nc2-c2ccc(OC)cc2)cc1	.	.	11%	7%	0%	.
Cc1cc(=O)[nH]c2nnc(SCc3ccc(Cl)c(Cl)c3)n12	.	.	2%	-2%	6%	.
NC(=O)CN1CCN(c2nc(-c3ccc(F)cc3)cs2)CC1	3	9%	32%	2%	18%	3
N#Cc1ccc(C(C(=O)NCc2ccccc2)n2c(=O)c(-c3cc4ccccc4[nH]3)nc3ccccc32)cc1 (centres undefined)	.	.	?	i	.	.
N#Cc1ccc(CN2CCN(CC(=O)NCCc3ccc(Cl)cc3Cl)CC2)cc1	-80*	9%	?	-22%	0%	-79*
CCOc1ccc(NC(=O)CSc2nnnn2C2CCCC2)cc1	-199*	6%	-30%	-5%	-2%	-142*
N#CC1=C(N)OC2=C(C(=O)CC(c3ccco3)C2)C1c1ccc(OCc2c(F)cccc2Cl)cc1 (centres undefined)	-6	-14%	10µM*	-2%	-9%	4
COc1ccc(S(=O)(=O)Nc2ccccc2-c2nnn(CC(=O)Nc3ccccc3OC)n2)cc1	-9	-3%	?	-34%	-2%	-27
CC1(C)CC[C@]2(C(=O)O[C@@H]3OC(CO)[C@@H](O)[C@H](O)[C@H]3O)CC[C@]3(C)C(=CCC4[C@@]5(C)CC[C@H](O[C@@H]6OC(C(=O)O)[C@@H](O)[C@H](O)[C@H]6O)C(C)(C)C5CC[C@]43C)[C@@H]2C1 (some centres undefined)	5	-3%	8%	-2%	?	-2
CCN(c1ccccc1)S(=O)(=O)c1ccc(NC(=O)c2cc(=O)c3cc(C)ccc3o2)cc1	.	.	1%	-6%	4%	.
CC(C)Cn1nc(C(=O)N2CCc3ccccc32)c2ccccc2c1=O	-5	2%	11µM*	6%	20%	-7
COc1cccc(-c2cn3nc4c(nc3n2)CCCC4)c1	3	-34%	2.5µM*	295%	10%	-15
Cc1cccc(OC2CCN(Cc3nc(CC4CC4)no3)CC2)c1	-4	8%	13µM*	17%	2%	2
CC(=O)N1Cc2[nH]c3ccccc3c2CC1C(=O)O (centres undefined)	-81*	-2%	-18%	-1%	7%	-11
O=[N+]([O-])c1ccc(/C=N\N2CCN(Cc3ccccc3Cl)CC2)cc1	-9	0%	-22%	-21%	-1%	30
CCOc1ncccc1C(=O)N1CCN(c2cc(Cl)ccc2C)CC1	-28	?	1µM*	-11%	4%	0
COc1ccc(CCC(C)NCCc2ccc(Cl)cc2Cl)cc1 (centres undefined)	?	-2%	10µM*	?	1%	3
CCn1c(=O)cc(SCC(=O)NCc2ccccn2)c2ccccc21	-184*	0%	1%	-13%	-12%	4
O=C(O)CCC(=O)NNc1nc2ccccc2nc1-c1ccccc1	9	0%	10%	8%	11µM*	-6

Screening data as filed in PubChem BioAssay.
